Screening data from PubChem.
This is a sample that favours compounds with a hit; in the whole collection about 1.8% have one here.
MEP2 TOR yeast: yeast TOR pathway MEP2-GFP modulation | S. cerevisiae MEP2-GFP strain, flow cytometry GFP, 3 h; 100% = DMSO control level | GFP response vs DMSO, % at 10 µM | 330,000 compounds, 0.51% hits;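 active = GFP response versus DMSO above a set limit, roughly screen mean plus 3 SD, cut at about 180% in these data; inconclusive = fewer than 70 cells counted for a yeast strain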;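 also: median GFP fluorescence of the barcode-gated MEP2-GFP cells per well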
RPL19A-GFP yeast: alters RPL19A-GFP fluorescence in TOR pathway yeast screen; S. cerevisiae RPL19A-GFP strain, flow cytometry, 3 h; hits give low values; percent response vs DMSO, % at 10 µM; 330,000 compounds, 0.3% hits; AID 2025;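 active = percent response vs DMSO below 50%; inconclusive = fewer than 70 events counted for the yeast strain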;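 also: median channel GFP fluorescence of the barcoded RPL19A-GFP strain; ratio of sample median GFP to plate DMSO average so 100% = DMSO; lower means less RPL19A-GFP as with rapamycin TOR inhibition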
AGP1 TOR yeast: alters AGP1-GFP fluorescence in TOR pathway yeast screen; GFP response vs DMSO, % at 10 µM; 320,000 compounds, 0.02% hits; S. cerevisiae AGP1-GFP multiplex flow cytometry, 3 h; GFP as percent of DMSO wells;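 active = GFP response relative to DMSO above a set limit, near screen average plus 3 SD, cut at about 150% in these data; inconclusive = fewer than 70 cells counted for the yeast strain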;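 also: median GFP channel fluorescence of the gated AGP1 strain per well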
Myeloid diff MLP: compounds promoting myeloid differentiation; calls only at 10 µM; ER-HoxA9 myeloid progenitors, lysozyme-GFP differentiation, flow cytometry; 360,000 compounds, 1% hits;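 active = normalized GFP-positive differentiation at or above the plate's own cutoff, the solvent-only control mean plus 3 SD; inconclusive = no clear call, values can overlap the other calls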;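 also: cells exposed to compound for four days before flow analysis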
LAP4 TOR yeast: modulators of TOR pathway LAP4-GFP in S. cerevisiae | S. cerevisiae LAP4-GFP multiplex, flow cytometry GFP, 3 h; median GFP as percent of DMSO wells | GFP response vs DMSO, % at 10 µM | 320,000 compounds, 0.34% hits | AID 2023;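 active = GFP response vs DMSO above a set limit, about the screen mean plus 3 SD, cut at about 150% in these data; inconclusive = under 70 cell events counted for the yeast strain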
CIT2-GFP yeast: alters CIT2-GFP fluorescence in TOR pathway yeast screen. S. cerevisiae CIT2-GFP strain, flow cytometry, 3 h; 100 means same as DMSO wells. GFP response vs DMSO, % at 10 µM. 320,000 compounds, 0.065% hits. AID 2029;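 active = GFP response relative to DMSO above a set limit, near the screen mean plus 3 SD, cut at about 150% in these data; inconclusive = Fewer than 70 cells measured for a yeast strain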;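 also: ratio of well median GFP fluorescence to mean of DMSO wells on the plate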
LAP4-GFP pick2: reconfirmed LAP4-GFP TOR pathway modulator in yeast; shares compounds with LAP4 TOR yeast; S. cerevisiae LAP4-GFP strain, flow cytometry GFP, 3 h; GFP response vs DMSO, % at 10 µM; 590 compounds, 20% hits; AID 2621;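 active = GFP signal as percent of the solvent control above about 150%, meaning raised reporter expression, limit read from the data; inconclusive = fewer than 70 cells counted in the well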;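 also: ratio of well median GFP fluorescence to plate DMSO mean so 100% = DMSO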
MEP2-GFP pick2: reconfirmed MEP2-GFP TOR pathway modulator in yeast; AID 2622; 590 compounds, 10% hits; GFP response vs DMSO, % at 10 µM; S. cerevisiae MEP2-GFP strain, flow cytometry GFP, 3 h; shares compounds with LAP4 TOR yeast;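 active = GFP signal above 150% of the solvent control wells, that is a rise of more than half; inconclusive = fewer than 70 yeast cells counted in the well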;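 also: median channel GFP fluorescence of all gated yeast cells per well; ratio of median GFP to plate DMSO average so 100% = DMSO level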
RPL19A-GFP pick2: reconfirmed modulator of RPL19A-GFP TOR reporter in yeast; shares compounds with LAP4 TOR yeast; S. cerevisiae RPL19A-GFP strain, flow cytometry GFP, 3 h; hits give low values; 100% means same as DMSO wells; GFP response vs DMSO, % at 10 µM; 590 compounds, 3% hits; AID 2623;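 active = under 65% GFP response relative to DMSO; inconclusive = yeast strain with under 70 measured events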;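 also: median GFP channel fluorescence per well over the all cells gate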
CIT2 GFP CP2: second confirmation of modulators of TOR reporter CIT2-GFP in yeast | shares compounds with LAP4 TOR yeast | S. cerevisiae CIT2-GFP strain, flow cytometry GFP, 3 h; DMSO control wells read 100% | GFP response vs DMSO, % at 10 µM | 590 compounds, 8% hits | AID 2624;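 active = GFP response vs DMSO above about 150%, limit read from the data; inconclusive = fewer than 70 events counted for a yeast strain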;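 also: median green fluorescence per well over all gated yeast cells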
AGP1-GFP pick2: reconfirmed modulator of AGP1-GFP TOR reporter in yeast | shares compounds with LAP4 TOR yeast | S. cerevisiae AGP1-GFP strain, flow cytometry GFP, 3 h | percent response vs DMSO, % at 10 µM | 590 tested, under 10 active | AID 2643;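 active = over 150 percent of DMSO response; inconclusive = yeast strain measured with under 70 events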;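 also: median GFP channel fluorescence over all cells without mother daughter split; sample median GFP divided by mean DMSO control so 100% equals DMSO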
s288c autofluor: compound is autofluorescent in yeast s288c cells | shares compounds with LAP4 TOR yeast | fluorescence change (kMESF span) at 33 µM | 610 tested, under 10 active | AID 2757 | S. cerevisiae s288c, 520 nm autofluorescence, flow cytometry, 3 h; hits give high values; zero means same as solvent-only cells;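 active = fluorescence span over the dose series, or activity score, above about 33, limit read from the data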
s288c autofl DR: TOR screen hit shows autofluorescence in yeast s288c; shares compounds with LAP4 TOR yeast; S. cerevisiae s288c parental, compound autofluorescence, flow cytometry, 3 h; fluorescence change (span) at 33 µM; 110 tested, under 10 active;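 active = fluorescence change span, or the activity score built from it, above 25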
TORC1 bypass gr: wildtype yeast growth loss with TORC1 bypass cells unaffected. growth rating (0-3) at 30 µM. S. cerevisiae BY4741 spot growth rating, 48-72 h; hits give low values. shares compounds with LAP4 TOR yeast. 120 tested, under 10 active;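 active = growth rating at most 1 for wild type yeast while the TORC1 bypass strain still grows fully, rated 3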
* = called active by the depositor; i = inactive; u = inconclusive; x = not tested or not shown; + = active, no number; [ ] = remark or other dose.

SMILES | MEP2 TOR yeast | RPL19A-GFP yeast | AGP1 TOR yeast | Myeloid diff MLP | LAP4 TOR yeast | CIT2-GFP yeast | s288c autofluor | others
COc1ccc(NC(=O)[C@@H]2CC=C[C@@H]3CCN(Cc4ccc(Cl)c(Cl)c4)C(=O)[C@@H]32)cc1 | 90 | 96 | 95 | i | 95 | 91 | x
Cc1ccc2c(c1)c(/C=C/c1cc[n+](C)cc1)c(C)n2C | 289* | 127 | 117 | u | 198* | 206* | 16
O=C(Nc1ccc(C(=O)N2CCCCC2)cc1)c1ccccc1Br | 218* | 103 | 103 | i | 152* | 102 | x | LAP4-GFP pick2=105;MEP2-GFP pick2=115;RPL19A-GFP pick2=101;CIT2 GFP CP2=110;AGP1-GFP pick2=98
COC(=O)Cc1csc(NC(=O)CSc2nncn2C)n1 | 106 | 88 | 109 | i | 169* | 82 | x | LAP4-GFP pick2=131;MEP2-GFP pick2=100;RPL19A-GFP pick2=100;CIT2 GFP CP2=110;AGP1-GFP pick2=99
COc1ccc(CCNC(=O)c2cc3c(=O)n4ccccc4nc3n(CC3CCCO3)c2=N)cc1 (stereo unspecified) | x | x | x | i | x | x | x
Cc1cc(NS(=O)(=O)c2ccc(NC(=O)/C=C/c3ccco3)cc2)nc(C)n1 | 98 | 101 | 106 | i | 103 | 108 | x
c1ccc(-c2nnc(-c3ccccn3)nn2)nc1 | 99 | 97 | 93 | i | 97 | 92 | x
Cn1c(SCC(=O)Nc2nccs2)nnc1C1CC1 | 142 | 110 | 106 | i | 99 | x | x
CC(C)(C)c1ccc(OCC(O)CN2CCN(c3ccccn3)CC2)cc1 (stereo unspecified) | 92 | 97 | 101 | i | 97 | 96 | x
Cc1ccc2nc3c(cc(C(=O)NCC4CCCO4)c(=N)n3C3CCCC3)c(=O)n2c1 (stereo unspecified) | 104 | 51 | 89 | x | 88 | 94 | x | LAP4-GFP pick2=105;MEP2-GFP pick2=110;RPL19A-GFP pick2=98;CIT2 GFP CP2=104;AGP1-GFP pick2=102
CN1CCN(c2ccccc2NC(=O)Cn2ncc3c([nH]c4ccccc43)c2=O)CC1 | 115 | 100 | 104 | i | 96 | 111 | x
COc1ccc(CCNc2nc(C)c(C(C)=O)s2)cc1OC | 106 | 99 | 102 | i | 109 | 97 | x
O=C(Nc1ccccc1)ON=C1CCCC1 | 101 | 103 | 68 | i | 117 | 130 | 0.2 | LAP4-GFP pick2=106;MEP2-GFP pick2=107;RPL19A-GFP pick2=108;CIT2 GFP CP2=129;AGP1-GFP pick2=61
NC(Cc1ccc(C(F)(F)F)cc1)c1csc(Nc2ccc(C(=O)NCc3ccco3)cn2)n1 (stereo unspecified) | x | x | x | i | x | x | x
CC(=O)c1ccc(NC(=O)c2ccc3nc(-c4ccco4)c(-c4ccco4)nc3c2)cc1 | 105 | 102 | 97 | i | 100 | 88 | x
Cc1cccc(/C=C2\Oc3cc(OS(C)(=O)=O)ccc3C2=O)c1 | 94 | 97 | 91 | i | 87 | 94 | x
COC(=O)c1ccc(Cn2nc(C(F)(F)F)cc2C)cc1 | 105 | 99 | 103 | i | 103 | 100 | x
OC(c1ccc(CN2CCCCC2)cc1)c1ncc(-c2ccccc2F)[nH]1 (stereo unspecified) | x | x | x | i | x | x | x
COc1cc(S(N)(=O)=O)c(OC)cc1N | 93 | 102 | 100 | i | 98 | 104 | x
COc1ccccc1CNS(=O)(=O)c1cc(C)ccc1OC | 97 | 98 | x | i | 100 | 102 | x
CC(Sc1nnnn1C1CC1)C(=O)Nc1cccc(S(=O)(=O)N2CCOCC2)c1 (stereo unspecified) | x | x | x | i | x | x | x
Cc1cc(C)c(S(=O)(=O)N2CCC(C(=O)NCc3ccc(Cl)cc3Cl)CC2)c(C)c1 | 114 | 94 | 114 | i | 151* | 78 | 0.2 | LAP4-GFP pick2=152*;MEP2-GFP pick2=113;RPL19A-GFP pick2=101;CIT2 GFP CP2=120;AGP1-GFP pick2=107
Cc1cccc(N=C2NC(=O)/C(=C/C=C/c3ccco3)S2)c1C | 100 | 96 | 91 | i | 162* | 112 | 3.4 | LAP4-GFP pick2=190*;MEP2-GFP pick2=122;RPL19A-GFP pick2=112;CIT2 GFP CP2=118;AGP1-GFP pick2=98
O=C(Nc1ccccc1N1CCCCC1)c1cc(S(=O)(=O)N2CCOCC2)ccc1F | x | x | x | i | x | x | x
COC(=O)CNC(=O)Cn1cnc2sc(C)c(S(=O)(=O)N3CCN(c4ccccc4OC)CC3)c2c1=O | 115 | 93 | 59 | i | 82 | 86 | x
SMILES | MEP2 TOR yeast | RPL19A-GFP yeast | AGP1 TOR yeast | Myeloid diff MLP | LAP4 TOR yeast | CIT2-GFP yeast | s288c autofluor | others
CCc1ccc(C2=NN(S(C)(=O)=O)C(c3cccs3)C2)cc1 (stereo unspecified) | 378* | 131 | 128 | + | 258* | 230* | x | LAP4-GFP pick2=253*;MEP2-GFP pick2=484*;RPL19A-GFP pick2=132;CIT2 GFP CP2=384*;AGP1-GFP pick2=132
c1ccc(-c2cccc(-c3ccccn3)n2)nc1 | 112 | 89 | 78 | u | 319* | 128 | 0.61 | s288c autofl DR=0;TORC1 bypass gr=3
CCOC(=O)CC(=O)Nc1ccn[nH]1 | 101 | 100 | 108 | i | 115 | 99 | x
CN(C)NC(=S)Nc1ccc(S(=O)(=O)N2CCCCC2)cc1 | 100 | 65 | 66 | i | 97 | 87 | -0.1 | LAP4-GFP pick2=107;MEP2-GFP pick2=108;RPL19A-GFP pick2=100;CIT2 GFP CP2=113;AGP1-GFP pick2=100
O=[N+]([O-])c1cc(CN2CCN(c3cccc(C(F)(F)F)c3)CC2)c2cccnc2c1O | 116 | 88 | x | x | 214* | 114 | 0.91
Cc1cc(Nc2cc(-c3ccccc3)nc(NCc3ccccc3)n2)n[nH]1 | x | x | x | x | x | x | x | TORC1 bypass gr=3
O=C(N/N=C/c1ccc(OC(F)F)cc1OC(F)F)NC1CCCCC1 | 95 | 96 | 105 | i | 111 | 91 | x
COC(=O)C(C)NC(=O)c1ccc(C(C)(C)C)cc1 (stereo unspecified) | 88 | 99 | 98 | i | 92 | 104 | x
CN(C)S(=O)(=O)c1cccc(C(=O)Nc2ccccc2C(=O)NC2CC2)c1 | 109 | 92 | 115 | i | 152* | 93 | x | LAP4-GFP pick2=104;MEP2-GFP pick2=105;RPL19A-GFP pick2=100;CIT2 GFP CP2=102;AGP1-GFP pick2=98
